Assay outcomes: PubChem, National Center for Advancing Translational Sciences (NCATS)
The list is not random: actives were taken first. Their share in the collection is about 5.2%.
VDR inhibitor = vitamin D3 receptor (human) inhibition. P11473. VDR-SRC2-3 peptide fluorescence polarization, 2 h. Potency, µM, inactives show max response, negative = inhibition, actives largely listed as inhibitors. 0.93% of 400,000 active. AID 504847
Target sequence (P11473 whole entry, looked up): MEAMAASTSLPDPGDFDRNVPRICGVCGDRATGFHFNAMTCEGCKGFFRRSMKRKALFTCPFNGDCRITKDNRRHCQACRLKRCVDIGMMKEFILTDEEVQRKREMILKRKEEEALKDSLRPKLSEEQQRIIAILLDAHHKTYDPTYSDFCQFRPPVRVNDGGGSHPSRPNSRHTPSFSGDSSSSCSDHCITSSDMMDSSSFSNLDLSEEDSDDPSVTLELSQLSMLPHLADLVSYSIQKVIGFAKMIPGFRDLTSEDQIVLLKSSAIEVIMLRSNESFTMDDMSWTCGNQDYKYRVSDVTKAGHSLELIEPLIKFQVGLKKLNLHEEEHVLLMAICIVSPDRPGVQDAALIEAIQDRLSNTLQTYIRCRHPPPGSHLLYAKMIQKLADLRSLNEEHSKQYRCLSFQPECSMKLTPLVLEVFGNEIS
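Signal is fluorescence polarization, reporting how far test compounds block the interaction of VDR with the SRC2-3 coregulator peptide after a 2 h room-temperature incubation.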
TrxR1 substrate = rat thioredoxin reductase 1 substrate activity. purified TrxR1 substrate turnover, NADPH consumption readout. Potency, µM (doses to about 114 µM), for inactives: top-dose activity change, negative = substrate turnover. O89049. 0.01% of 390,000 active. AID 588456; further: nearly all actives have a fitted effect of over 50% in size
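Rat TrxR1, dispensed at 90 nM, was prereduced with 400 uM NADPH (final) for 5 min at ~22 deg C, then incubated with compound 15 min before 400 uM selenite. A first-read NADPH fluorescence drop versus no-compound background flagged substrates.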
PLK1 PBD inh = blocks phosphopeptide binding to human PLK1 polo-box domain. AID 720504. Plk1 PBD binding of FITC phosphopeptide, fluorescence polarization. P53350. Potency, µM, for inactives: max response, negative = inhibition, hits mostly inhibitors. 2.8% of 360,000 active; further: series mostly up to about 57 µM; nearly all actives have a fitted effect of over 65% in size
TrxR1 inh = inhibitors of rat thioredoxin reductase 1. 1% of 390,000 active. O89049. Potency, µM (titrated, usually from 114 µM), for inactives: at the highest dose activity change, negative = inhibition, hits mostly inhibitors. recombinant rTrxR1, NADPH fluorescence consumption, selenite substrate; further: nearly all actives have a fitted effect of over 65% in size
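Rat TrxR1 (90 nM in the dispensed reagent) was pre-reduced with 400 uM NADPH for 5 min at room temperature, then incubated with compound for 15 min. After 400 uM selenite was added, NADPH fluorescence (Ex 340/Em 450 nm) was followed for 8 min.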
IDH1 R132H inh = human IDH1 R132H inhibition. IDH1-R132H enzyme, NADPH consumption, diaphorase/resazurin fluorescence. Potency, µM (series often up to 76.6 µM), for the others: at the highest dose activity change, negative = inhibition, actives largely listed as inhibitors. 0.093% of 390,000 active. AID 602179; further: nearly all actives have a fitted effect of over 65% in size
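IDH1-R132H (0.5 ug/mL) preincubated 30 min with compound, then NADPH (0.016 mM) and alpha-KG (2 mM) added; 80 min at RT, pH 7.5. Remaining NADPH coupled via diaphorase/resazurin to fluorescence (540/590 nm); concentration-response curves normalized to no-enzyme control.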
Sfp PPTase inh = Sfp phosphopantetheinyl transferase inhibition; Q9F4F7; Biochemical Sfp PPTase activity, qHTS; Potency, µM, inactives show largest response in the series, negative = inhibition, hits mostly inhibitors; 3.5% of 310,000 active;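 further: the enzyme is Sfp with the accession as filed and its product quenches rhodamine fluorescence; 0% = enzyme reaction without inhibitor and -100% = no enzyme wells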
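Reaction rates are the 30-min fluorescence difference (ex 525, em 598 nm) in wells containing 15 nM Sfp, 5 uM rhodamine-CoA and 12.5 uM BHQ-2-YbbR at pH 7.6 with 10 mM MgCl2.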
* marks the source's active call; other numbers are inactive results; ? = inconclusive; . = no result given; [ ] = another dose, or the depositor's remark. The call rests on the fitted dose curve; in most records, active means well fitted curve in the direction sought with a large enough effect; inconclusive means small, poorly fitted or top-dose-only effect, or another doubt; inactive means no such curve, though single readings can be large; an effect the other way counts as inactive or inconclusive. Unless noted, on the % scale 0 is the no-effect control and ±100 the full control effect; potency means the concentration at half of the fitted maximal effect.

SMILES | VDR inhibitor | TrxR1 substrate | PLK1 PBD inh | TrxR1 inh | IDH1 R132H inh | Sfp PPTase inh
Cc1nnc(SCC2=C(C(=O)O)N3C(=O)C(NC(=O)Cn4ncc(Cl)c4C)C3SC2)s1 (stereo not drawn) | 1% | 0% | ? | 22µM* | 0% | 28µM*
O=C(Nc1ccc(-c2ccco2)cc1)C1CCCN(Cc2ccc(CO)o2)C1 (stereo not drawn) | -7% | 3% | -9% | -11% | 4% | 45µM*
CC(=O)c1ccc(NC(=O)CN2C(=O)NC(C)(C3CCCCC3)C2=O)cc1 (stereo not drawn) | -6% | 1% | -1% | 17% | -15% | .
CC1(C)CC(N2CCCC2)=CC(=[N+]2CCCCCC2)C1 | -19% | -24% | 30µM* | ? | 0% | -2%
COC(=O)c1nc(NC(C)=O)n[nH]1 | . | . | . | . | . | 0%
CC(C)(C)n1nnnc1C(c1cc2ccccc2o1)N1CCOCC1 (stereo not drawn) | . | . | -13% | . | . | .
CCCCNC(=O)C1c2ccccc2Oc2ccccc21 | 9% | 4% | -4% | 33% | -4% | 1%
COc1ccccc1N=c1sc2ccccc2n1C | 3% | -3% | -15% | 17% | 1% | 56µM*
Cn1c(COc2ccccc2)nnc1SCC(=O)Nc1ccc2c(c1)OCO2 | 0% | 12% | -4% | 9% | 6% | 5%
Cc1ccc(S(=O)(=O)N(CC(=O)NCc2ccncc2)C2CCCCC2)cc1 | ? | -3% | 2.7µM* | ? | 6% | 9%
CC1CCc2nn(CC(=O)Nc3ccccc3Cl)cc2C1 (stereo not drawn) | -5% | -17% | . | -21% | -4% | .
O=C(NC(=O)c1ccc(Cl)cc1)Nc1cc(N2CCCCC2)ncn1 | ? | -4% | 27µM* | 14% | -1% | .
COc1ccc(N=C2C(=O)N3c4c(cccc42)C(C)=CC3(C)C)cc1 | 50µM* | -16% | -17% | -2% | -10% | -8%
O=C(CN1C(=O)COc2ccccc21)c1ccc(Cl)cc1 | 4% | -7% | -18% | 0% | 8% | -1%
COc1cc(OC)c(OC)cc1/C=N/n1c(-c2n[nH]c3c2CCC3)n[nH]c1=S | 2% | 3% | ? | -9% | 1% | 22µM*
Brc1ccc2nc(C3CCCCC3)c(Cc3ccsc3)n2c1 | . | . | -4% | . | . | .
CC(C)C(c1nnnn1Cc1cccs1)N1CCN(C(=O)c2ccco2)CC1 (stereo not drawn) | -9% | 1%[57.1 µM] | 19µM* | -3%[57.1 µM] | -2% | 18µM*
N#C/C(=C\c1ccc(N2CCOCC2)o1)C(=O)Nc1ccc(O)cc1 | -3% | -3%[57.1 µM] | 105% | -9%[57.1 µM] | 1% | 0%
Cc1cc(=O)n(CC(=O)O)c2ccccc12 | -11% | 7% | 2% | 29% | 0% | 4%
COc1ccc(-c2nc(CS(=O)CC(=O)NC3CCCCCC3)c(C)o2)cc1 (stereo not drawn) | -14% | 3% | -22% | ? | -5% | 10%
C/C=C(\C)C(=O)C[Si](C)(C)c1ccccc1 | 2% | . | . | . | . | -14%
COc1ccc2[nH]c(=O)c(CN(Cc3nnnn3Cc3ccco3)C3CCCCC3)cc2c1 | 79µM* | 1% | ? | 18µM* | 0% | 8.9µM*
CC(C)CCn1c(O)c(N=Nc2ccccn2)c2ccccc21 | -13% | -10% | -5% | -13% | 0% | -16%
COCCOC(=O)/C(=C/c1ccc(OC(=O)c2ccccc2)cc1)C(C)=O | 22µM* | 0% | 21µM* | ? | 2% | ?
COc1ccc(CNC(=O)C2=C(C)C(=O)OC23CCCCC3)cc1OC | 14% | 0% | . | 14% | -4% | .
SMILES | VDR inhibitor | TrxR1 substrate | PLK1 PBD inh | TrxR1 inh | IDH1 R132H inh | Sfp PPTase inh
Cc1nc2c(C(=O)NCCC3=CCCCC3)c[nH]n2c(=O)c1Cl | -18% | 9% | 24µM* | -3% | 11% | -20%
CC1C(=O)N(Cc2cn(CCC3OCCO3)nn2)CCS(=O)(=O)N1Cc1ccc(-c2ccc(F)cc2)cc1 (stereo not drawn) | . | . | 5.3µM* | . | 8% | .
Cc1nc2sc(C)c(C)c2c(=O)o1 | 17% | -3% | -24% | -4% | 12% | 20µM*
COc1ccccc1CN(C)CC(=O)c1c(C)[nH]c2ccccc12 | . | -4% | . | ? | . | .
Cc1cc2[nH]c(=S)[nH]c2cc1C | -12% | -3% | 6µM* | -5% | 14% | 35µM*
Cc1cc(O)cc2c1O[C@](C)(CCC(=O)O)CC2 | . | 0% | . | -2% | . | .
CCCCC(=O)/C=C/n1c(=S)oc2ccccc21 | 13µM* | -5% | ? | 2.2µM* | 0% | 9%
CCC(=O)N(Cc1ccco1)Cc1cc2cccc(C)c2n2nnnc12 | 19% | -1% | -1% | 8% | 1% | 15%
COc1ccc(CCN2C(=O)c3[nH]nc(-c4ccccc4O)c3C2c2ccc(O)c(OC)c2)cc1 (stereo not drawn) | 15% | 3% | . | 17% | -7% | .
CCN(CC)S(=O)(=O)c1nnc(NC(=O)c2ccc(C(C)C)cc2)s1 | 5% | 5% | . | 30% | -6% | .
Cc1ccc2[nH]c(=O)c(C(c3nnnn3C3CCCC3)N(Cc3cccnc3)Cc3ccco3)cc2c1 (stereo not drawn) | -10% | 5%[57.1 µM] | -1% | -4%[57.1 µM] | -7% | -12%
O=C(Nc1nccs1)c1cn2ccccc2n1 | -3% | 11% | -5% | 22% | 1% | ?
CC(C)CC(=O)N1CCN(Cc2ccccc2[N+](=O)[O-])CC1 | -18% | 4%[57.1 µM] | -15% | 23%[57.1 µM] | -2% | 56µM*
O=C(CSc1ccc(Br)cc1)Nc1cccc(S(=O)(=O)N2CCOCC2)c1 | ? | -9% | 6µM* | 26% | -5% | .
CN(C(=O)COC(=O)c1ccc(Br)c([N+](=O)[O-])c1)c1c(N)n(Cc2ccccc2)c(=O)[nH]c1=O | -18% | -7% | -10% | 40µM* | 10% | .
CCCn1c(SCC(=O)NC(=O)NC(C)(C)C)n[nH]c1=O | -14% | 1% | 27µM* | 9% | 10% | 15%
Cc1cccc(N/C=C(\[N+](=O)[O-])S(=O)(=O)c2ccccc2)c1 | -26% | 5%[57.1 µM] | 27µM* | 16%[57.1 µM] | 4% | 11%
O=C1CC(c2ccc(O)c(O)c2)Oc2c1ccc(O)c2O (stereo not drawn) | 9% | 6% | -21% | -26% | -7% | 56µM*
Cc1ccc2c(c1)N/C(=C(\C=C(/Cl)[N+](=O)[O-])[N+](=O)[O-])N2 | . | . | . | . | . | 35µM*
C/C(=N\Nc1nc2ccccc2c(=O)n1O)c1ccco1 | -16% | -5% | 21µM* | -8% | -7% | 79µM*
